Results from PubChem BioAssay.

Assays:
PEG-3 [1] = target: PEG-3 (UniProt Q6IN02); test: inhibition of PEG-3 promoter-driven reporter – cell-based, HeLa, luciferase, CREF/GAPDH counter-screen panel, dose response (AID 624167); conditions: CREF/GAPDH counter-screens; HeLa PEG-Prom luciferase reporter, overnight, run 1, dose range 1, at 100 µM (top of the series) unless noted
PEG-3 [2] = target: PEG-3 (UniProt Q6IN02); test: as above; conditions: CREF/GAPDH counter-screens; HeLa PEG-Prom luciferase reporter, overnight, run 2, dose range 1, at 100 µM (top of the series) unless noted
Rat fibroblasts (CREF) [3] = test: as above; conditions: CREF/GAPDH counter-screens; run 1, dose range 1, at 100 µM (top of the series)
Rat fibroblasts (CREF) [4] = test: as above; conditions: CREF/GAPDH counter-screens; run 2, dose range 1, at 100 µM (top of the series)
[5] = target: Tumor necrosis factor receptor superfamily member 10B (Homo sapiens) (UniProt O14763); test: viability loss of caspase-8 NB7 cells with TRAIL – with/without TRAIL, luminescence panel, confirmation (AID 651596); conditions: NB7 neuroblastoma + caspase-8, TRAIL sensitization, NB7 Caspase-8, with TRAIL, mean of runs, at 10 µM, stronger effect = higher value
[6] = as above; conditions: NB7 neuroblastoma + caspase-8, without TRAIL, NB7 Caspase-8, without TRAIL, mean of runs, at 10 µM
[7] = NFkB reporter suppression in cystic fibrosis bronchial cells – cell-based, uHTS hits, panel, cytotoxicity readout, dose response (AID 624344); conditions: CF bronchial epithelial cells, PAF-induced NFkB reporter inhibition, with PAF, run 1; at 79 µM (top of the series) unless noted
[8] = as above; conditions: CF bronchial epithelial cells, PAF-induced NFkB reporter inhibition, with PAF, run 2; at 79 µM (top of the series) unless noted

Sequence of Tumor necrosis factor receptor superfamily member 10B (Homo sapiens) (O14763 whole entry, looked up): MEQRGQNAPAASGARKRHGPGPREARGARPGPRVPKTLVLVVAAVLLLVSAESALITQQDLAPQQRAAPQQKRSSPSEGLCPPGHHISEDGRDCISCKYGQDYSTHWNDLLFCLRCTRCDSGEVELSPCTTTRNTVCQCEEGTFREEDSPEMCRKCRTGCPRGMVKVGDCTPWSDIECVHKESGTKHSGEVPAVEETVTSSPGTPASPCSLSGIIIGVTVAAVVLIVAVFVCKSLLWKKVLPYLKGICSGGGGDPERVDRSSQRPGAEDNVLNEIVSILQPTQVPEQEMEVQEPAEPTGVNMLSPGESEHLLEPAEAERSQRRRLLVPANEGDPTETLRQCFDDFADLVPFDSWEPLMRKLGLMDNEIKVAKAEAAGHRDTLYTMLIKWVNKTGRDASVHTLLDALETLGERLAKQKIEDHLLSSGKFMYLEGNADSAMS
Sequence of PEG-3 (Q6IN02 whole entry, looked up): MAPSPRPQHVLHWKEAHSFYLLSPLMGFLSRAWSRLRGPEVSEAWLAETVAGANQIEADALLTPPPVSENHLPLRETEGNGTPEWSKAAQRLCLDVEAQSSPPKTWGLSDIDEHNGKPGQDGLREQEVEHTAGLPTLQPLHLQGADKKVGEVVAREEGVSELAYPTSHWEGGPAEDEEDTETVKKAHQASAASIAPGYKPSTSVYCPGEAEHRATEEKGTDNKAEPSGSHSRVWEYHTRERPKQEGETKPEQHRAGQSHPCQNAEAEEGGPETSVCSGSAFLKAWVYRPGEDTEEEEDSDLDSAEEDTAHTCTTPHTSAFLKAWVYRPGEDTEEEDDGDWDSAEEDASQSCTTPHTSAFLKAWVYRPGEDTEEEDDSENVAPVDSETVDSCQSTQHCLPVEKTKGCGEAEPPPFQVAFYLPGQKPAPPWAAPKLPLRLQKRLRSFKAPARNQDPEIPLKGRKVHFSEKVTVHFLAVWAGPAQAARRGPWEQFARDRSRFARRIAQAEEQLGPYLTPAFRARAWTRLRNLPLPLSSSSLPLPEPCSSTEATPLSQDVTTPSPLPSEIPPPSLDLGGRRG

| Compound | inhibition (PEG-3 [1]) | inhibition (PEG-3 [2]) | inhibition (Rat fibroblasts (CREF) [3]) | inhibition (Rat fibroblasts (CREF) [4]) | activity [5] | activity [6] | inhibition [7] | inhibition [8] |
| --- | --- | --- | --- | --- | --- | --- | --- | --- |
| O=c1c(Cl)c(N2CCCCC2)cnn1-c1nc2ccccc2[nH]1 | 96.7% | 95% | 100% | 100% | 96.4% | 96.5% | – | – |
| CCOc1ccc(NC(=O)c2ccccn2)cc1 | 88.8% | 91.5% | 97.1% | 95.5% | 92.4% | 89.9% | – | – |
| Cc1cccc(/C=N/Nc2ccc3ccccc3n2)c1 | 101% | 101% | 94.2% | 96.2% | 82.4% | 78.5% | – | – |
| C(=NNc1ccc2ccccc2n1)c1ccccn1 | 99% | 102% | 99% | 99.3% | 82.5% | 86% | – | – |
| O=C(Nc1ccccn1)c1cc2ccccc2o1 | 82.3% | 96.6% | 99.4% | 98.8% | 90.3% | 89.6% | – | – |
| Cc1cc(C)c2sc(N(CCCN(C)C)C(=O)c3ccc(S(=O)(=O)N4CCCc5ccccc54)cc3)nc2c1 | 97.5% | 99.2% | – | – | 31.6% | 32.4% | – | – |
| COC(=O)C1=C(C)N(Cc2ccccc2)C(=NCCc2c[nH]c3ccccc23)N[C@H]1c1cccc(C(F)(F)F)c1 | 101% | 99.9% | – | – | 17.3% | 44.5% | – | – |
| Cc1cnc(NC(=O)C2CC(=O)N(c3cccc(Cl)c3)C2)s1 (stereo not drawn) | 97.7% | 87.8% | – | – | – | – | 94.9% | 116% |
| O=C(Nc1ccccc1)NN(C(=O)CCl)c1ccccc1 | 102% | 101% | – | – | 98.3% | 98.3% | – | – |
| CC(=O)CSc1ccc(-c2nc3cc(C)c(C)cc3[nH]2)cn1 | 102% | 101% | 95.4% | 95.4% | 89.6% | 88.5% | – | – |
| Cc1ccccc1-c1nc(-c2ccccn2)no1 | 96.7% | 92% | 99.5% | 99.3% | 88.8% | 86.8% | – | – |
